# Screening data from PubChem.
# HGIII-sPLA2 inh = human group III sPLA2 inhibitors, primary screen, biochemical, QFRET, BODIPY PC-A2 liposome substrate; inhibition, % at 12.2 µM; QFRET BODIPY PC-A2 liposome hydrolysis, fluorescence; 370,000 compounds, 0.56% hits; AID 743126, 2013; Group 3 secretory phospholipase A2 (Homo sapiens), Q9NZ20;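 active = inhibition above mean plus 3 SD of compounds lying within the high and low control bounds, cut at about 19% in these data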;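 also: 0% = median of test compound wells and 100% = no enzyme DMSO wells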
# proKLK7 act = proKLK7 zymogen activators, primary screen, biochemical, fluorescence intensity; Kallikrein-7 (Homo sapiens), P49862; purified proKLK7, EDANS-DABCYL substrate fluorescence; 100% is mature enzyme control, 0% vehicle; activation, % at 7 µM; 370,000 compounds, 0.9% hits; AID 652039, 2013;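 active = activation above the mean of all tested compounds plus 3 SD, computed per campaign excluding outliers beyond control limits, cut at about 13% in these data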
# PLC-beta3 inh = human PLC-beta3 inhibitors, primary screen, biochemical, fluorescence; 1-phosphatidylinositol 4,5-bisphosphate phosphodiesterase beta-3 (Homo sapiens), Q01970; Purified PLC-beta3, fluorogenic substrate; inhibition, % at 12.2 µM; 370,000 compounds, 0.18% hits; AID 720704, 2013; in the data active = inhibition above about 11%;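 also: 0% = median of compound wells on plate and 100% = full blocker control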
# PLCg1 inh = PLC-gamma1 enzyme inhibitors, primary screen, biochemical, fluorescence, purified enzyme | 1-phosphatidylinositol 4,5-bisphosphate phosphodiesterase gamma-1 (Homo sapiens), P19174 | fluorogenic substrate | inhibition, % at 12.2 µM | 370,000 compounds, 0.84% hits | AID 720700, 2013; in the data active = inhibition above about 9.5%
# ADAM10 inh = human ADAM10 inhibitors, primary screen, biochemical, QFRET, HTS; 370,000 compounds, 0.62% hits; inhibition, % at 7 µM; Disintegrin and metalloproteinase domain-containing protein 10 (Homo sapiens), O14672; recombinant ADAM10, EDANS/DABCYL FRET peptide cleavage, 3 h;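 active = inhibition above a per-campaign cutoff equal to the mean of compounds falling between control-based bounds plus 3 SD, cut at about 20% in these data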;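 also: 0% = DMSO wells while the 100% control is not disclosed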
# ADAM17 inh = ADAM17 inhibitors, primary screen, biochemical, QFRET. inhibition, % at 6.95 µM. recombinant ADAM17, EDANS/DABCYL FRET peptide cleavage. 370,000 compounds, 0.83% hits. Disintegrin and metalloproteinase domain-containing protein 17 (Homo sapiens), P78536;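 active = inhibition above the mean of compounds lying between control limits plus 3 SD, set per campaign, cut at about 8.5% in these data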;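 also: 0% = DMSO-only wells as the low control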
# hGIII sPLA2 conf = human group III sPLA2 inhibitors, confirmation, biochemical, QFRET, triplicate; 2,000 compounds, 34% hits; shares compounds with HGIII-sPLA2 inh; recombinant hGIII-sPLA2, BODIPY PC-A2 QFRET fluorescence; inhibition, % at 12.2 µM; AID 743280, 2014;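 active = mean inhibition across triplicates above the hit cutoff set in the earlier primary screen, cut at about 19% in these data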;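 also: 0% = enzyme with DMSO and 100% = DMSO wells lacking enzyme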
# BODIPY interf = 535nm fluorescence optical interference, confirmation, artefact control for HGIII-sPLA2 inhibitor project, biochemical, QFRET; AID 743282, 2014; BODIPY FL product fluorescence interference; shares compounds with HGIII-sPLA2 inh; 2,000 compounds, 8.5% hits; inhibition, % at 12.2 µM;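 active = average inhibition above the solvent-only control mean plus 3 SD, cut at about 6% in these data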;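 also: 0% = DMSO with substrate plus product and 100% = DMSO with substrate alone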
# BODIPY interf DR = 535nm fluorescence optical interference, dose response, artefact control for HGIII-sPLA2 inhibitor project, biochemical, QFRET; shares compounds with HGIII-sPLA2 inh; BODIPY FL product fluorescence interference, cell-free; IC50, µM; 240 tested, under 10 active; AID 743455, 2014;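 active = IC50 at or below 10 µM; inactive = IC50 above 10 µM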
# Numbers without * were called inactive; x = no result given. This is a sample that favours compounds with a hit; in the whole collection about 3.4% have one here.
SMILES,HGIII-sPLA2 inh,proKLK7 act,PLC-beta3 inh,PLCg1 inh,ADAM10 inh,ADAM17 inh,hGIII sPLA2 conf,BODIPY interf,others
CN(C)c1ccc(/C=C/C=C/c2sc3ccccc3[n+]2C)cc1,21*,-1,-17,-8,4,-1,41*,-15,BODIPY interf DR=>122
CCOC(=O)c1nsnc1NCCCl,2,-2,-6,-3,-22,-9,x,x,
CC(=Nc1ccccc1N)c1c(O)n(C)c(=O)n(C)c1=O,20*,-1,-16,-4,-10,-7,6,-6,
CN(C)c1ccc(/C=C/c2cc[n+](C)c3ccccc23)cc1,26*,0,1,3,2,-1,33*,-14,BODIPY interf DR=>122
CC(C)Oc1ccc(C2(C#N)CC[N+](C)(C)CC2)cc1,22*,0,6,2,-11,-6,-2,-4,
Cc1cc(-c2cc(C)c(N)c(C)c2)cc(C)c1N,22*,0,8,-1,15,2,22*,1,
C[C@]12CCC3C(CC[C@H]4C[C@@H](O)CC[C@]34C)C1C[C@@H](N)[C@@H]2O (some centres not stated),2,0,-3,0,3,-1,x,x,
CN=C1CN=C(c2ccc[nH]2)c2cc(Cl)ccc2N1,19*,x,-13,-1,-5,-6,8,1,
CN1CC(C(=O)c2cccs2)C(c2ccc(Cl)cc2)C1 (configuration not stated),-22,1,4,2,7,-1,x,x,
CCCCN1C(=N)C(CC)(CC)C(=O)NC1=O,3,0,3,1,4,-1,x,x,
Cc1cccc(C)c1N1CCN(c2c(C)cccc2C)CC1,-3,0,-5,-2,6,0,x,x,
O=[N+]([O-])c1ccc(C2C3C(c4ccccc4)=NC4(CCCC4)N32)cc1 (configuration not stated),3,0,7,4,10,1,x,x,
CCOC(=O)C1C2c3ccccc3O[C@@]1(C)N=C1SCC(=O)N12 (some centres not stated),-8,0,4,0,4,-2,x,x,
CC(C)Oc1ccc(CCN)cc1Cl,23*,0,0,1,0,1,4,-7,
